Test results taken from PubChem BioAssay (NCI).
The panel holds about 83,000 compounds, 20% with a hit somewhere; the sample as a whole holds those more often.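 Method: cells in 96-well plates; compound added at one concentration; 48 h incubation; percent growth measured; values under 10 scored active.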 Active and inactive are the calls of the source.

test system: UO-31 renal; assay: NCI-60 one-dose screen, 48 h (100 = growth as untreated, 0 = no growth, -100 = all killed); conditions: 10 µM

SMILES	growth
CCCC1(CC(=O)O)OCCc2c1[nH]c1ccccc21 (stereo not drawn)	86.4% (inactive)
CN(C)C(=S)N/N=C\C=N/NC(=S)N(C)C	31.7% (inactive)
C=C(NC(=O)C(=C)NC(=O)c1csc(C2=NC3c4csc(n4)C4NC(=O)c5csc(n5)C(C(C)(O)C(C)O)NC(=O)C5CSC(=N5)/C(=C/C)NC(=O)C(C(C)O)NC(=O)c5csc(n5)C3(CC2)NC(=O)C(C)NC(=O)C(=C)NC(=O)C(=C)NC(=O)C(C(C)C)NC2C=Cc3c(C(C)O)cc(nc3C2O)C(=O)OC4C)n1)C(N)=O (stereo not drawn)	-42.2% (active)
COc1ccc2nc3ccccc3c(NCCNCC(C)O)c2c1 (stereo not drawn)	17.9% (inactive)
CN(C)CCN1C(=O)c2cccc3cc(N)cc(c23)C1=O	-26.8% (active)
COc1ccc(N2C(=O)C3c4[nH]c5ccc(OCc6ccccc6)cc5c4C4CCC(C(C)C)CC4C3C2=O)cc1 (stereo not drawn)	91.7% (inactive)
CC(C)C[C@H](NC(=O)[C@H](Cc1cccc2ccccc12)NS(=O)(=O)c1cccc2cccnc12)B(O)O	-80.2% (active)
O=C(CC(C(=O)c1ccccc1)N1CCOCC1)c1ccccc1 (stereo not drawn)	89.9% (inactive)
NC(=O)SCC(=O)Nc1ccc(S(N)(=O)=O)cc1	86.4% (inactive)
CCCCN(CCCC)CCCCCCCCC(O)c1cc2ccccc2c2ccccc12 (stereo not drawn)	52.3% (inactive)
O=C(CCCCCCC(=O)Nc1cccnc1)NO	30.3% (inactive)
COc1ccc2nc3cc(Cl)ccc3c(NCCNCC(C)O)c2c1 (stereo not drawn)	32.4% (inactive)
Clc1cccc(-c2nc(-c3cccs3)no2)c1	74.1% (inactive)
